Wnt act: activators of Wnt/beta-catenin signaling; AID 743398; 1.2% of 300,000 active; Wnt/beta-catenin reporter cell assay, activator, plate reader; activation, % at 9.35 µM; in the data active = activation above about 30%, passing the limit was not always enough; inconclusive = no clear call, values can overlap the other calls
HSF1 inh: HSF1 inhibition. NIH3T3-HGL HSE-luciferase, MG132-induced, luminescence 8 h; hits give low values. AID 2098. activity change, negative = inhibition, % at 7.5 µM (by protocol). 0.77% of 300,000 active;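 active = more than half of replicate wells show activity change below -50%, luminescence cut by over half; inconclusive = some wells, but at most half, below -50%; inactive = no replicate well below -50%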;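 also: luciferase reports HSF-1 transcriptional activity via heat shock element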
MITF act: MITF TRPM1 promoter activation in melanoma cells; SK-MEL-5 TRPM1-promoter luciferase, 24 h; % of positive control, neutral wells = 0; activation, % at 12.5 µM; 0.75% of 300,000 active;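 active = mean activation of at least 80% with every replicate also reaching 80%; inconclusive = mean reaches 80% but some replicate falls short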
HSF-1 act: increases HSF-1 driven luciferase reporter signal; NIH3T3-HGL HSF-1 luciferase reporter, MG132, 8 h; 100% = twice DMSO control signal; activation, % at 9 µM; 1.7% of 300,000 active; AID 504408;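 active = mean replicate activation of at least 50% with a set share of replicates each reaching 50%; inconclusive = only one of those two conditions met; inactive = mean below 50% and too few replicates reaching it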
esBAF inh: inhibitors of esBAF chromatin remodeling in mouse ES cells. reporter increase, % at 12.5 µM. 2% of 350,000 active. Bmi1-luciferase knock-in reporter, 24 h; 100% = twice the neutral-well signal; in the data active = activation above about 40%; inconclusive = no clear call, values can overlap the other calls;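 also: a rise in the Bmi1 reporter signal indicates esBAF inhibition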
Hits are given with their value. This is a sample that favours compounds with a hit; in the whole collection about 3.8% have one here.

Results for COc1ccc(C(=O)C2CCCN(Cc3ccc(NC(C)=O)cc3)C2)cc1OC (stereo unspecified) ?
Wnt act: inactive; HSF1 inh: -72; HSF-1 act: inactive; esBAF inh: inactive

Results for N#C/C(=C\c1ccco1)c1nc2ccccc2s1 ?
HSF1 inh: inactive; MITF act: inactive; HSF-1 act: 80

Results for O=C(N/N=C/c1cc2c(cc1Br)OCO2)c1ccccn1 ?
Wnt act: inactive; HSF1 inh: inactive; HSF-1 act: 60

Results for Nc1nc(Nc2ccc(Cl)cc2Cl)nc(C(F)(F)F)n1 ?
MITF act: inactive; esBAF inh: 64

Results for Cc1ccc(-c2ccc([C@@H]3[C@@H](CO)N4CCCCN(S(=O)(=O)c5ccccc5C)C[C@@H]34)cc2)cc1 ?
esBAF inh: inactive

What do the screens show for `C#CC[N+](C)(C)CCCCCCCCCC`?
Wnt act: inactive; HSF1 inh: inactive; MITF act: inactive; HSF-1 act: inactive

What do the screens show for `O=C(CSc1ncnc2c1oc1ccccc12)c1cccs1`?
HSF1 inh: inactive; MITF act: inconclusive; HSF-1 act: inactive; esBAF inh: 56.8

Results for O=C(N[C@@H]1CC[C@H](CCNC(=O)C2CCC2)O[C@H]1CO)c1ccccn1 ?
esBAF inh: inactive

Results for CO[C@H]1CN(C)C(=O)c2cc(NC(=O)C3CCCC3)ccc2OC[C@@H](C)N(CC2CC2)C[C@H]1C ?
esBAF inh: inactive

What do the screens show for `CCC(=O)N1CCN(c2ccc(NC(=O)c3ccc([N+](=O)[O-])o3)cc2Cl)CC1`?
Wnt act: inactive; HSF1 inh: inactive; MITF act: inactive; HSF-1 act: 128

What do the screens show for `Cc1noc(C)c1NC(=O)Nc1ccc2c(c1)C(=O)N([C@H](C)CO)C[C@@H](C)[C@H](CN(C)Cc1ccc(C(=O)O)cc1)O2`?
esBAF inh: inactive

How did O=C(C[C@@H]1CC[C@@H](NC(=O)C2CC2)[C@H](CO)O1)Nc1nccs1 do in these assays?
esBAF inh: inactive

How did COC(=O)c1ccc(-c2nc3ccc(C)cc3o2)cc1 do in these assays?
Wnt act: 55.4; HSF1 inh: inactive; MITF act: inactive; HSF-1 act: inactive; esBAF inh: 52.5

How did C[C@@H](NC(=O)C[C@H]1CC[C@@H](NC(=O)C2CCOCC2)[C@H](CO)O1)c1ccccc1 do in these assays?
esBAF inh: inactive

How did Cc1cccc(C(=O)Nc2nnc(SCC(=O)Nc3ccc4c(c3)oc3ccccc34)s2)c1 do in these assays?
Wnt act: inactive; HSF1 inh: inactive; MITF act: inactive; HSF-1 act: inactive

What do the screens show for `COc1ccc(NC(=O)/C=C/c2ccco2)cn1`?
Wnt act: inconclusive; HSF1 inh: inactive; MITF act: 118.0; HSF-1 act: inactive; esBAF inh: 43.7

Results for Cc1ccc2cc3cc(C(=O)NCCC(C)C)oc3nc2c1 ?
HSF1 inh: inactive; MITF act: inactive; HSF-1 act: inactive

Results for CC(NC(=O)CSc1nc2ccccc2n1C)c1ccccc1 (stereo unspecified) ?
Wnt act: inactive; HSF1 inh: inactive; MITF act: inactive; HSF-1 act: inactive; esBAF inh: inactive

How did Cc1ccc(S(=O)(=O)Nc2ccc3c(c2)C(=O)N([C@H](C)CO)C[C@@H](C)[C@H](CN(C)C(=O)Nc2c(C)noc2C)O3)cc1 do in these assays?
esBAF inh: inactive

What do the screens show for `COc1ccc(OC)c(NC(=O)C2CCCN(S(=O)(=O)c3c(C)noc3C)C2)c1` (stereo unspecified)?
HSF1 inh: inactive; MITF act: inactive; HSF-1 act: inactive; esBAF inh: inactive

Results for CCCN(C)C[C@H]1Oc2ncc(C#Cc3ccc(OC)cc3)cc2C(=O)N([C@H](C)CO)C[C@H]1C ?
esBAF inh: inactive

Results for COc1ccc(-c2cnc3c(-c4ccc(F)cc4)cnn3c2N)cc1 ?
Wnt act: 43; HSF1 inh: inactive; MITF act: inactive; HSF-1 act: inactive; esBAF inh: inconclusive

What do the screens show for `CCOC(=O)c1cnc2ccccc2c1Nc1ccc2c(c1)OCCO2`?
Wnt act: inactive; HSF1 inh: -61; MITF act: inactive; HSF-1 act: inactive

What do the screens show for `Cc1cccc(NC(=O)CSc2nc3ccccc3o2)c1`?
HSF1 inh: inactive; HSF-1 act: inactive; esBAF inh: 46.8

What do the screens show for `c1ccc(-c2csc(Nc3ccc4c(c3)OCCO4)n2)cc1`?
Wnt act: 45.9; HSF1 inh: inactive; MITF act: inactive; HSF-1 act: inactive; esBAF inh: inactive

Results for COc1ccc(-n2nnnc2SCc2nc3ccccc3s2)cc1 ?
HSF1 inh: inactive; MITF act: inactive; HSF-1 act: inactive; esBAF inh: 71

What do the screens show for `CN(C)CC(=O)N[C@H]1CC[C@@H](CCn2cc(C3CC3)nn2)O[C@H]1CO`?
esBAF inh: inactive

Results for Cc1ccc2oc(C(=O)Nc3nonc3C)c(C)c2c1 ?
Wnt act: inactive; HSF1 inh: inactive; MITF act: inactive; HSF-1 act: inactive; esBAF inh: inactive

How did COc1ccc(NC(=O)Nc2nnc(-c3ccco3)s2)cc1 do in these assays?
Wnt act: 53; HSF1 inh: inactive; MITF act: inactive; HSF-1 act: inactive; esBAF inh: inactive

What do the screens show for `COc1ccc(OC)c(NC(=O)C2CCCN(S(=O)(=O)c3c(C)nn(C)c3C)C2)c1` (stereo unspecified)?
Wnt act: inactive; HSF1 inh: -71.6; MITF act: inactive; HSF-1 act: inactive; esBAF inh: inactive

How did COc1ccc(OC)c(NC(=O)CSc2nc3ccccc3cc2Cc2ccccc2)c1 do in these assays?
HSF1 inh: -54.2; MITF act: inactive; HSF-1 act: inactive; esBAF inh: inactive

What do the screens show for `Cc1c(S(=O)(=O)N2CCCCC2)c(=O)n(C)c(=O)n1C`?
Wnt act: inactive; HSF1 inh: inactive; MITF act: inactive; HSF-1 act: inactive; esBAF inh: inactive

How did COc1ccc(/C=N/Nc2nc3ccccc3[nH]2)c(OC)c1OC do in these assays?
Wnt act: inactive; HSF1 inh: inactive; MITF act: inactive; HSF-1 act: 108; esBAF inh: inactive

How did O=C(Nc1ncccc1O)c1ccc2c(c1)OCCO2 do in these assays?
Wnt act: 99; HSF1 inh: inactive; MITF act: inactive; HSF-1 act: inactive; esBAF inh: inactive

Results for Cc1noc(C)c1NC(=O)Nc1ccc2c(c1)C(=O)N([C@@H](C)CO)C[C@@H](C)[C@H](CN(C)S(=O)(=O)c1c(C)noc1C)OCCCC[C@@H](C)O2 ?
esBAF inh: inactive

How did O=C(Nc1ccc(F)cc1)Nc1ccc2c(c1)CCC2 do in these assays?
Wnt act: inconclusive; HSF1 inh: inactive; MITF act: inconclusive; HSF-1 act: inactive

What do the screens show for `O=C(Nc1ccc2c(c1)OCO2)c1c(Cl)nc2sccn12`?
HSF1 inh: inactive; MITF act: 93.6; HSF-1 act: inactive; esBAF inh: 48.9

Screening data from PubChem BioAssay.
